Each structure is given as a SMILES string. The source made the active and inactive calls.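 Rule for the calls: active = blocks over 70% of labeled estradiol binding at 10 µM, or over a set limit at 100 nM; inactive = the rest.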

As a reminder, the inhibition is the change of the read-out against control, counted positive when it falls.

The target of one experiment is Estrogen receptor beta (Homo sapiens) (UniProt Q92731). The experiment in a line: displacement of fluorescent estrogen from ERbeta – cell-based, Cos7 ERbeta-GFP, flow cytometry, primary screen (AID 1210).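 Note: 0% = DMSO vehicle wells and 100% = complete loss of labeled estradiol signal.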 The following applies: fluorescent estrogen binding, at 10 µM, stronger effect = higher value. In general terms: Flow cytometry measures light scatter and fluorescence of single cells or particles in a stream.
Sequence of Estrogen receptor beta (Homo sapiens) (Q92731 whole entry, looked up): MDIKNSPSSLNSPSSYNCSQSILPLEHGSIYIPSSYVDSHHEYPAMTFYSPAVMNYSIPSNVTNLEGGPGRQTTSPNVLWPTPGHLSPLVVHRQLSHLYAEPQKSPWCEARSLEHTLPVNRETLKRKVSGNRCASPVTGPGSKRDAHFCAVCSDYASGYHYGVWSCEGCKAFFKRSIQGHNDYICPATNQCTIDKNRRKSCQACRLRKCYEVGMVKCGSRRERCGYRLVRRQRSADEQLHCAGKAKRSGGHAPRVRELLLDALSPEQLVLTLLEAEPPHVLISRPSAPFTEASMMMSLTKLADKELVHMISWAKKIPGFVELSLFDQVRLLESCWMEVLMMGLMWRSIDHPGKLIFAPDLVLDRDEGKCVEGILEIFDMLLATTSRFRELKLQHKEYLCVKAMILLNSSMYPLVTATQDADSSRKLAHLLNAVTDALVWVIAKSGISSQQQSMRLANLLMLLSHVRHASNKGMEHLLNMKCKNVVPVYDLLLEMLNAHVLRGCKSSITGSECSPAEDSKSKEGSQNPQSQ
On to `CCOC(=O)N1CCN(c2ccc(O)cc2)CC1`, for which the inhibition is 45% (inactive).
On the same count and under the same terms, next, `CN(C(=S)Nc1cccnc1)c1ccc(O)cc1`: 14% (inactive).
Still for that read-out and setting: next, `CC1(N2CCOCC2)CC2(O)C(=[N+]1[O-])CCc1nonc12` (stereo unspecified): 49% (inactive).
On the same count and under the same terms, then `CCOc1ccccc1N1CSC2=C(C#N)C(c3c(OC)ccc4ccccc34)CC(=O)N2C1` (stereo unspecified), with 35% (inactive); and `O=c1cc(O)c2sc(Nc3ccc(F)cc3)nc2[nH]1`, with 8% (inactive).
In the case of `CC(C)c1ccc2c(c1)[C@H]1OCC[C@H]1[C@@H](c1cccs1)N2`, the inhibition is 0% (inactive).
The same measure, in the same setting: next, `COc1ccc(-c2nc3ccc([N+](=O)[O-])cc3o2)cc1`: 36% (inactive).
On the same count and under the same terms, next, `O=C(O)c1cc(-c2ccc(O)cc2)nc2ccccc12`: 57% (inactive); `O=C(CSc1nc2scc(-c3ccco3)c2c(=O)n1-c1ccccc1)NCC1CCCO1` (stereo unspecified): 55% (inactive).
Same read-out and setting: next, `Cc1cc(C)nc(NC(=O)CSc2nn(C)c(=S)s2)n1`: 6% (inactive); `O=C(COC(=O)c1cccc(S(=O)(=O)N2CCc3ccccc3C2)c1)NCc1ccco1`: 29% (inactive); `CN(c1ccccc1C(=O)O)S(=O)(=O)c1ccc2c3c(cccc13)C(=O)N2`: 0% (inactive).
`O=C(Nc1cc(C(F)(F)F)ccc1N1CCOCC1)C1Cc2ccccc2CN1C(=O)c1ccco1` (stereo unspecified): the inhibition is 73% (active).
On the same count and under the same terms, next, `Cc1ccc(Nc2nnc(SCC(=O)NCc3ccco3)s2)cc1`: 18% (inactive).
Same read-out and setting: then `O=[N+]([O-])c1ccc(Cl)c2c1C1C=CCC1C(c1ccccn1)N2` (stereo unspecified), with 0% (inactive); and `CCCCn1c(NC(=O)CC)c(C#N)c2nc3ccccc3nc21`, with 47% (inactive).
On to `CCC(Sc1ncnc2sc(C)c(C)c12)C(=O)OC` (stereo unspecified), for which the inhibition is 27% (inactive).
Still for that read-out and setting: then `CCCc1cc(-n2ccnc2)n2c(nc3ccccc32)c1C#N`, with 32% (active).
Same read-out and setting: next, `Cc1cc(C)c2c(c1)[C@@H]1C=CC[C@@H]1[C@H](c1ccc(S(=O)(=O)N3CCOCC3)cc1)N2`: 35% (inactive); `CCn1c(SCC(=O)N2CCOCC2)nc2oc3c(Cl)cc(Cl)cc3c(=O)c2c1=O`: 56% (inactive).
Same read-out and setting: then `O=C(Cc1cccs1)Nc1nncs1`, with 26% (inactive); and `COc1ccc(OC)c(NC(=O)CSc2nc3ccccc3c3nc4ccccc4n23)c1`, with 70% (inactive); and `c1ccc(OCc2nnc3sc(C4COc5ccccc5O4)nn23)cc1` (stereo unspecified), with 29% (inactive).
On to `COc1cc2cc(C(c3nnnn3C3CCCC3)N3CCc4ccccc43)c(=O)[nH]c2cc1OC` (stereo unspecified), for which the inhibition was 37% (inactive).
On the same count and under the same terms, next, `CCOC(=O)c1c(/N=C/c2ccc(O)cc2O)sc2c1CCC2`: 33% (inactive); `O=C(Nc1ccc2nn(-c3ccccc3)nc2c1)c1ccc2c(c1)OCO2`: 27% (inactive); `CC(Oc1ccc(Cl)cc1Cl)C(=O)Nc1ccc2oc(-c3ccncc3)nc2c1` (stereo unspecified): 50% (inactive).
Consider `Cc1c2cc(O)c(=O)cc-2oc2cc(O)c(O)cc12`, for which the inhibition is 67% (inactive).
Regarding `C/C(N)=C(/C#N)C(=O)CSc1nnc(Nc2cccc(C)c2C)s1`, the inhibition was 39% (inactive).
Same read-out and setting: next, `O=Cc1cn(-c2ccccc2)nc1-c1cc2c(ccc3ccccc32)oc1=O`: 39% (active); `Cc1ccc2c(Cl)cc(Cl)c(OCC(=O)NCc3ccco3)c2n1`: 29% (inactive).
On the same count and under the same terms, next, `COc1cc(C(C#N)N2N=C(c3ccccc3)CC2c2ccccc2)ccc1O` (stereo unspecified): 54% (inactive); `CCC1(C)NC(=O)N(CC(=O)Nc2sc3c(c2C(N)=O)CCC3)C1=O` (stereo unspecified): 58% (inactive); `Nc1ccc2oc(-c3ccccc3Cl)cc(=O)c2c1O`: 25% (inactive).
Same read-out and setting: then `Cc1nc2ccccc2c(=O)n1/N=C/c1c(O)ccc2oc3c(c12)CCCC3`, with 47% (inactive); and `COc1ccc(C2=NN(C(=O)c3cccnc3)C(c3ccccc3)C2)cc1` (stereo unspecified), with 41% (inactive); and `CSCCC(NC(=O)c1ccco1)C(=O)OCC(=O)Nc1sccc1C#N` (stereo unspecified), with 6% (inactive).
As for `COc1ccccc1-c1nnc2n1N=C(c1ccc(O)c(O)c1)CS2`, the inhibition is 69% (inactive).

Still in this experiment, the particulars now being: fluorescent estrogen binding, ligand binding inhibition, at 0.1 µM, stronger effect = higher value.
The molecule `CCOC(=O)N1CCN(c2ccc(O)cc2)CC1` gave an inhibition of 34%.
As for `CN(C(=S)Nc1cccnc1)c1ccc(O)cc1`, the inhibition is 54%.
Regarding `CC1(N2CCOCC2)CC2(O)C(=[N+]1[O-])CCc1nonc12` (stereo unspecified), the inhibition was 62%.
On the same count and under the same terms, next, `CCOc1ccccc1N1CSC2=C(C#N)C(c3c(OC)ccc4ccccc34)CC(=O)N2C1` (stereo unspecified): 28%.
Consider `O=c1cc(O)c2sc(Nc3ccc(F)cc3)nc2[nH]1`, for which the inhibition amounted to 9%.
In turn, `CC(C)c1ccc2c(c1)[C@H]1OCC[C@H]1[C@@H](c1cccs1)N2` had an inhibition of 36%.
On to `COc1ccc(-c2nc3ccc([N+](=O)[O-])cc3o2)cc1`, for which the inhibition was 12%.
The molecule `O=C(O)c1cc(-c2ccc(O)cc2)nc2ccccc12` returned an inhibition of 8%.
As for `O=C(CSc1nc2scc(-c3ccco3)c2c(=O)n1-c1ccccc1)NCC1CCCO1` (stereo unspecified), the inhibition is 50%.
In turn, `Cc1cc(C)nc(NC(=O)CSc2nn(C)c(=S)s2)n1` showed an inhibition of 20%.
The same measure, in the same setting: then `O=C(COC(=O)c1cccc(S(=O)(=O)N2CCc3ccccc3C2)c1)NCc1ccco1`, with 5%; and `CN(c1ccccc1C(=O)O)S(=O)(=O)c1ccc2c3c(cccc13)C(=O)N2`, with 6%.
`O=C(Nc1cc(C(F)(F)F)ccc1N1CCOCC1)C1Cc2ccccc2CN1C(=O)c1ccco1` (stereo unspecified) showed an inhibition of 13%.
Still for that read-out and setting: next, `Cc1ccc(Nc2nnc(SCC(=O)NCc3ccco3)s2)cc1`: 18%; `O=[N+]([O-])c1ccc(Cl)c2c1C1C=CCC1C(c1ccccn1)N2` (stereo unspecified): 19%; `CCCCn1c(NC(=O)CC)c(C#N)c2nc3ccccc3nc21`: 17%.
With `CCC(Sc1ncnc2sc(C)c(C)c12)C(=O)OC` (stereo unspecified), the inhibition worked out at 41%.
`CCCc1cc(-n2ccnc2)n2c(nc3ccccc32)c1C#N`: the inhibition worked out at 75%.
`Cc1cc(C)c2c(c1)[C@@H]1C=CC[C@@H]1[C@H](c1ccc(S(=O)(=O)N3CCOCC3)cc1)N2` yielded an inhibition of 48%.
Take `CCn1c(SCC(=O)N2CCOCC2)nc2oc3c(Cl)cc(Cl)cc3c(=O)c2c1=O`: the inhibition came to 1%.
Consider `O=C(Cc1cccs1)Nc1nncs1`, for which the inhibition worked out at 16%.
Still for that read-out and setting: next, `COc1ccc(OC)c(NC(=O)CSc2nc3ccccc3c3nc4ccccc4n23)c1`: 16%.
The molecule `c1ccc(OCc2nnc3sc(C4COc5ccccc5O4)nn23)cc1` (stereo unspecified) displayed an inhibition of 28%.
`COc1cc2cc(C(c3nnnn3C3CCCC3)N3CCc4ccccc43)c(=O)[nH]c2cc1OC` (stereo unspecified) had an inhibition of 25%.
On the same count and under the same terms, then `CCOC(=O)c1c(/N=C/c2ccc(O)cc2O)sc2c1CCC2`, with 22%.
Molecule `O=C(Nc1ccc2nn(-c3ccccc3)nc2c1)c1ccc2c(c1)OCO2` displayed an inhibition of 14%.
On the same count and under the same terms, next, `CC(Oc1ccc(Cl)cc1Cl)C(=O)Nc1ccc2oc(-c3ccncc3)nc2c1` (stereo unspecified): 27%; `Cc1c2cc(O)c(=O)cc-2oc2cc(O)c(O)cc12`: 22%.
Still for that read-out and setting: then `C/C(N)=C(/C#N)C(=O)CSc1nnc(Nc2cccc(C)c2C)s1`, with 7%; and `O=Cc1cn(-c2ccccc2)nc1-c1cc2c(ccc3ccccc32)oc1=O`, with 81%.
With `Cc1ccc2c(Cl)cc(Cl)c(OCC(=O)NCc3ccco3)c2n1`, the inhibition turned out to be 38%.
`COc1cc(C(C#N)N2N=C(c3ccccc3)CC2c2ccccc2)ccc1O` (stereo unspecified) registered an inhibition of 5%.
The same measure, in the same setting: next, `CCC1(C)NC(=O)N(CC(=O)Nc2sc3c(c2C(N)=O)CCC3)C1=O` (stereo unspecified): 39%; `Nc1ccc2oc(-c3ccccc3Cl)cc(=O)c2c1O`: 26%.
Molecule `Cc1nc2ccccc2c(=O)n1/N=C/c1c(O)ccc2oc3c(c12)CCCC3` displayed an inhibition of 34%.
Same read-out and setting: then `COc1ccc(C2=NN(C(=O)c3cccnc3)C(c3ccccc3)C2)cc1` (stereo unspecified), with 12%; and `CSCCC(NC(=O)c1ccco1)C(=O)OCC(=O)Nc1sccc1C#N` (stereo unspecified), with 28%; and `COc1ccccc1-c1nnc2n1N=C(c1ccc(O)c(O)c1)CS2`, with 21%.

These data come from PubChem BioAssay AID1210 (NMMLSC, 2008).
